Nrf2 block = Nrf2 pathway inhibition; A549 ARE-Fluc reporter, luciferase luminescence, 18-24 h; Potency, µM (titrated, usually from 46 µM), usual class: inhibitors; 2.1% of 360,000 active; further: nearly all actives have a fitted effect of over 60% in size
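In this cell-based qHTS, ARE-driven firefly luciferase in A549 cells reports Nrf2 activity; the luminescent signal after BugLite lysis is the measured value, with a prior CellTiter-Fluor read for cell health.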
Nrf2 activator = activates Nrf2 signaling; Potency, µM (series often up to 46.1 µM), usual class: activators; AID 624171; AREc32 ARE-luciferase reporter (MCF7-derived line), luminescence, 24 h; 0.31% of 410,000 active; further: nearly all actives have a fitted effect of over 65% in size
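AREc32 cells carrying an ARE-driven firefly luciferase reporter were seeded at 1000 cells/well in OPTI-MEM with 5% FBS, then exposed to compound for 24 hr at 37 deg C. Luminescence was read with Steady-Glo after 30 min at RT.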
IDH1 R132H inh = inhibitors of human mutant IDH1 R132H. Potency, µM (series often up to 76.6 µM), most hits filed as inhibitors. IDH1-R132H enzyme, NADPH consumption, diaphorase/resazurin fluorescence. O75874. 0.093% of 390,000 active; further: nearly all actives have a fitted effect of over 65% in size
Target sequence (O75874 whole entry R132H, stated change not applied): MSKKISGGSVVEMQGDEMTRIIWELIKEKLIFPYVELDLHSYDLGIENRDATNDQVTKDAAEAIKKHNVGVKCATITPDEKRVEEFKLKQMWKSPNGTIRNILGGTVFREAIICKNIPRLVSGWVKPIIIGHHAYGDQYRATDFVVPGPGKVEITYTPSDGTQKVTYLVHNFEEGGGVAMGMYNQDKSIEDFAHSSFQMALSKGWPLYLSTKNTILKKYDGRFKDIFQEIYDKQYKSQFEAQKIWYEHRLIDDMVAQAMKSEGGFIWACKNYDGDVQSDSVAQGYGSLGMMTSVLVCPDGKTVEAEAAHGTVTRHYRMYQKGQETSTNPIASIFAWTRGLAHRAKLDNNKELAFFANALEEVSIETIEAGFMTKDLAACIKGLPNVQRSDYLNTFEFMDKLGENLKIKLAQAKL
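IDH1-R132H (0.5 ug/mL dispensed) in pH 7.5 Tris buffer was preincubated 30 min with compound, then given a substrate mix of 0.016 mM NADPH and 2 mM alpha-KG for 80 min at room temperature; remaining NADPH was read by diaphorase/resazurin fluorescence.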
A549 viability = A549 cytotoxicity, counter-screen for Nrf2 inhibitors. A549 ARE-Fluc cells, CellTiter-Fluor viability, 18-24 h. Potency, µM (doses to about 46 µM), hits mostly inhibitors. 0.16% of 390,000 active
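Cytotoxicity counterscreen: CellTiter-Fluor fluorescence was measured in A549 ARE_Fluc cells after 18-24 h of compound exposure in a concentration series. The subsequent BugLite luminescent read reports ARE-luciferase activity.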
ELG1 repair inh = blocks ELG1-dependent DNA repair in HEK293T cells | HEK293T ELG1-luciferase reporter, luminescence, 16 h; DNA damage induced by 5-fluorouridine | Potency, µM (top dose mostly 46.1 µM), hits mostly inhibitors | 2.3% of 330,000 active; further: nearly all actives have a fitted effect of over 55% in size
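Reporter activity after DNA damage by 5-fluorouridine is monitored. Compound-treated cells incubate 16 hr at 37 °C, then ONE-Glo is added for 30 min before luminescence reading.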
A number is an active result; n = inactive; u = inconclusive; x = no result shown; ! = repeats disagree. This is a sample that favours compounds with a hit; in the whole collection about 3.8% have one here. The call rests on the fitted dose curve; in most records, active means well fitted curve in the direction sought with a large enough effect; inconclusive means small, poorly fitted or top-dose-only effect, or another doubt; inactive means no such curve, though single readings can be large; an effect the other way counts as inactive or inconclusive.

SMILES	Nrf2 block	Nrf2 activator	IDH1 R132H inh	A549 viability	ELG1 repair inh
CC(C)OCCCNC(=O)c1c(N)n(/N=C/c2ccccn2)c2nc3ccccc3nc12	n	n	n	n	7.3µM
Cc1ccc(NC(=O)c2ccc(C)c(S(=O)(=O)N3CCCCCC3)c2)cc1	x	n	n	n	x
COc1ccc(C(=O)Nc2sc3c(c2C(=O)NCc2ccco2)CCCC3)cc1OC	n	n	n	n	16µM
Cc1cnc(NC(=O)c2c(O)c3cccc4c3n(c2=O)CCC4)s1	x	x	x	x	n
O=c1[nH]c(/C=C/c2ccccc2)c([N+](=O)[O-])c(=O)[nH]1	n	u	n	n	n
FC(F)(F)c1ccc(C2[C@H]3CN(Cc4ccc(-c5ccccc5)cc4)[C@H](c4ccccc4)C34CC2(c2cccnc2)C4)cc1 (stereo not given in full)	n	n	n	n	u
Cc1sc(NC(=O)CSc2ncn(-c3ccccc3)n2)nc1-c1ccccc1	12µM	n	n	n	u
CN(C)/C=C/c1c([N+](=O)[O-])c2ccc(O)cc2n1-c1ccccc1	n	n	n	n	7.3µM
COc1ccc(CNCC(O)(c2ccccc2)c2ccccc2)cc1OC	n	n	n	n	23µM
C[C@H](NC(=O)[C@@H]1Cc2ccccc2CN1C(=O)OC(C)(C)C)C(=O)NCc1ccco1	n	n	n	n	u
CCOC(=O)CSc1nc2cc3c(cc2cc1C)OCO3	n	n	n	n	n
COc1cccc2c1OC[C@@H](CO)[C@H]2N(C)C(=O)Nc1ccc(Cl)cc1Cl	18µM	n	n	n	n
CC(C)CN1C(=O)C(=O)N(CC(=O)Nc2cc(Cl)ccc2Oc2ccccc2)C1=O	23µM	n	n	u	u
O=C(COc1ccccc1)Nc1ccc(N2CCN(C(=O)c3ccco3)CC2)cc1	n	n	n	n	u
COc1cccc(CN(C)C(=O)c2ccc(Cl)c(S(=O)(=O)N3CCCCCC3)c2)c1OC	18µM	n	n	n	x
CCCCc1c(C)c(C#N)c2nc3ccccc3n2c1NCCN(C)C	6.5µM	n	n	6.5µM	n
N#Cc1ccccc1Oc1ccc(S(=O)(=O)N2CCCCC2)cn1	n	n	n	n	u
Cc1ccc(Nc2c(-c3ccc(N4CCOCC4)cc3)nc3ncccn23)c(C)c1	u	n	n	n	12µM
O=C(CSc1nc2ccccc2c(=O)n1CCC(=O)N1CCCCC1)NCc1ccccc1	n	n	n	n	15µM
O=C(OCC#CCSc1nnc(-c2cccc3ccccc23)o1)c1csc2ccccc12	n	x	x	n	x
COc1cc(C(=O)NC23CC4CC(CC(C4)C2)C3)cc(OC)c1OC	n	n	n	n	n
COc1ccccc1NC(=O)Cn1cnc2sc(C(=O)Nc3cc(OC)c(OC)c(OC)c3)c(C)c2c1=O	n	n	n	n	8.2µM
CCN(C(=O)COC(=O)c1c2c(nc3ccccc13)/C(=C/c1ccccc1)CC(C)C2)C1CCS(=O)(=O)C1 (stereo not given)	n	n	n	n	6.51µM
O=C(CSc1ccc(-c2ccco2)nn1)N1CCCC1	n	10µM	n	n	u
COc1ccc(C(=O)Nc2ccc(C)c(S(=O)(=O)N3CCCCCC3)c2)cc1	20.6µM	n	n	n	u
SMILES	Nrf2 block	Nrf2 activator	IDH1 R132H inh	A549 viability	ELG1 repair inh
COc1ccccc1CN(Cc1cc2cc3c(cc2[nH]c1=O)OCCO3)Cc1nnnn1Cc1ccco1	n	n	n	n	21µM
O=C(Cn1ncc2c3ccccc3n(Cc3cccc(Cl)c3)c2c1=O)N1CCCCCC1	u	n	n	n	x
NC(=O)C(C(=O)/C=C/c1ccc(Cl)cc1)=C1SCCS1	u	7.94µM	n	u	u
Clc1ccc2c(N/N=C/c3cccc(Br)c3)ccnc2c1	n	n	n	n	u
Cc1ccc(NC(=O)CN(C)S(=O)(=O)c2ccc3c(c2)CCC(=O)N3)c(C)c1	n	n	n	n	x
COc1ccc(N=C2NN=C(c3ccc4c(c3)OCCO4)CS2)cc1	n	n	n	n	n
COc1ccc(OC)c(-c2nnc3n2N=C(c2c(OC)cccc2OC)CS3)c1	n	x	x	n	x
CS(=O)(=O)N1CCN(c2ccccc2NC(=O)c2cc3ccccc3o2)CC1	n	n	n	n	20.6µM

Screening data: PubChem BioAssay, National Center for Advancing Translational Sciences (NCATS)
